Test results as given in PubChem BioAssay (NCATS).
The source made the active and inactive calls. Calls follow the shape of the dose curve; as a rule, active = well fitted curve in the direction sought with a large enough effect; inconclusive = small, poorly fitted or top-dose-only effect, or another doubt; inactive = no such curve, though single readings can be large; an effect the other way counts as inactive or inconclusive.

experiment: Cellular Toxicity (caspase-3) HUV-EC-C (AID 656); conditions: HUV-EC-C cells, caspase-3 activation (apoptosis); series mostly up to 92.2 µM; caspase-3 activation: at the top concentration;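 also: cells exposed to compound for 16 h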; also: potency is read from the fitted curve at half-maximal effect;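 as to caspase-3 activation: 0% = DMSO basal and 100% = 100 µM tamoxifen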
Method in brief: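 Concentration-dependent caspase 3/7 induction was assessed in HUV-EC-C cells exposed for 16 hours. Data scaled between DMSO and tamoxifen (100 uM) controls.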

SMILES	caspase-3 activation	Potency
O=c1c(O)c(-c2ccc(O)cc2)oc2cc(O)cc(O)c12	-3.93% (inactive)	–
O=c1cc(-c2ccc(O)cc2)oc2cc(O)cc(O)c12	-11.3% (inactive)	–
O=c1c(-c2ccc(O)cc2)coc2cc(O)ccc12	-7.11% (inactive)	–
CC/C(=C(\c1ccccc1)c1ccc(OCCN(C)C)cc1)c1ccccc1	–	63.1 µM (active)
O=C(O)c1cc(O)c2c(c1)C(=O)c1cccc(O)c1C2=O	-7.65% (inactive)	–
CC(=O)c1ccc(S(=O)(=O)NC(=O)NC2CCCCC2)cc1	-0.517% (inactive)	–
CC(=O)O[C@]1(C(C)=O)CC[C@H]2[C@@H]3C=C(Cl)C4=CC(=O)[C@@H]5C[C@@H]5[C@]4(C)[C@H]3CC[C@@]21C	1.87% (inactive)	–
CCn1cc(C(=O)O)c(=O)c2ccc(C)nc21	-4.54% (inactive)	–
O=C(O)Cc1cccc2ccccc12	-1.93% (inactive)	–
CCCCC1C(=O)N(c2ccccc2)N(c2ccccc2)C1=O	-1.88% (inactive)	–
CN(C)CCC(c1ccccc1)c1ccccn1 (stereo not drawn)	0.0901% (inactive)	–
CCCNC(=O)NS(=O)(=O)c1ccc(Cl)cc1	-3.42% (inactive)	–
CC1=C(/C=C/C(C)=C/C=C/C(C)=C/C(=O)Nc2ccc(O)cc2)C(C)(C)CCC1	–	31.6 µM (active)
O=c1[nH]cnc2c1ncn2[C@H]1CC[C@@H](CO)O1	0.643% (inactive)	–
O=C1NC(=O)C(c2ccccc2)(c2ccccc2)N1	-2.17% (inactive)	–

experiment: Cellular Toxicity (caspase-3) SHSY5Y (AID 657); conditions: SH-SY5Y caspase-3 activation, DMSO zero, 10 µM staurosporine = 100%; series mostly up to 91.7 µM; caspase-3 activation: at the top concentration;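 also: cells exposed to compound for 16 hours at 37 °C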
Method in brief: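 Readout: caspase-cleaved peptide-aminoluciferin substrate driving luciferase light in SH-SY5Y neuroblastoma cells after 16 h treatment. Response normalized to DMSO and 10 uM staurosporine controls.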

SMILES	caspase-3 activation
O=c1c(O)c(-c2ccc(O)cc2)oc2cc(O)cc(O)c12	-2.74% (inactive)
O=c1cc(-c2ccc(O)cc2)oc2cc(O)cc(O)c12	-3.06% (inactive)
O=c1c(-c2ccc(O)cc2)coc2cc(O)ccc12	-5.45% (inactive)
O=C(O)c1cc(O)c2c(c1)C(=O)c1cccc(O)c1C2=O	-3.8% (inactive)
CC(=O)c1ccc(S(=O)(=O)NC(=O)NC2CCCCC2)cc1	-0.364% (inactive)
CC(=O)O[C@]1(C(C)=O)CC[C@H]2[C@@H]3C=C(Cl)C4=CC(=O)[C@@H]5C[C@@H]5[C@]4(C)[C@H]3CC[C@@]21C	-0.232% (inactive)
CCn1cc(C(=O)O)c(=O)c2ccc(C)nc21	0.798% (inactive)
O=C(O)Cc1cccc2ccccc12	0.401% (inactive)
CCCCC1C(=O)N(c2ccccc2)N(c2ccccc2)C1=O	0.978% (inactive)
CN(C)CCC(c1ccccc1)c1ccccn1 (stereo not drawn)	1.64% (inactive)
CCCNC(=O)NS(=O)(=O)c1ccc(Cl)cc1	1.27% (inactive)
O=c1[nH]cnc2c1ncn2[C@H]1CC[C@@H](CO)O1	1.72% (inactive)
O=C1NC(=O)C(c2ccccc2)(c2ccccc2)N1	-1.47% (inactive)
